Reference: PMC5540273 (PLoS ONE, 2017)

Legend:
Details in all cases: concentration: 1 μM,replicates: in singlicate; n = 1
[1] = system: MTOR
[2] = system: MUSK
[3] = system: MYLK2
[4] = system: MYLK4
[5] = system: MYLK
[6] = system: MYO3A
[7] = system: MYO3B
[8] = system: T1, NDR1
T1 construct: gene STK38

[9] = system: NDR2
[10] = system: NEK10
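Also: KINOMEscan kinase panel screen.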

Row | SMILES | %Inh [1] | %Inh [2] | %Inh [3] | %Inh [4] | %Inh [5] | %Inh [6] | %Inh [7] | %Inh [8] | %Inh [9] | %Inh [10]
1 | Cc1cccc2c(-c3ccncc3)c(-c3ccc(F)cc3)nn12.Cl [GW461487] | 0% | 7% | 2% | 0% | 14% | 8% | 0% | 25% | 0% | 14%
2 | CCN1CCN(CCCC(=O)Nc2n[nH]c3nc(-c4ccc(O)cc4)c(Br)cc23)CC1 [SB-731579] | 0% | 0% | 98.5% | 1% | 0% | 62% | 17% | 0% | 0% | 0%
3 | Cc1cccc(-c2nc(Nc3ccncc3)c3sccc3n2)n1 [GW869641] | 75% | 0% | 4% | 0% | 35% | 9% | 21% | 35% | 0% | 24%
4 | Cl.Cl.NC[C@H](CC1CCCCC1)NC(=O)c1ccc(-c2ccnc3[nH]ccc23)s1 [GSK1581428] | 14% | 61% | 62% | 99.9% | 66% | 0% | 0% | 95.8% | 79% | 17%
5 | O=C(Nc1ccccc1)c1cccc(Oc2ccc3nccn3n2)c1 | 14% | 73% | 0% | 0% | 0% | 0% | 0% | 0% | 22% | 0%
6 | NC(=O)c1ccc(-c2cc3ncnc(SCC(=O)O)c3s2)cc1 | 39% | 0% | 0% | 0% | 0% | 0% | 3% | 31% | 0% | 0%
7 | Cn1ccc2ncnc(Oc3ccc(NC(=O)Nc4cncc(C(F)(F)F)c4)c(Cl)c3)c21 | 7% | 95% | 0% | 0% | 0% | 0% | 0% | 0% | 0% | 11%
8 | CN(c1cccc(CNc2nc(Nc3ccc4c(c3)CC(=O)N4)ncc2C(F)(F)F)c1)S(C)(=O)=O | 24% | 58% | 74% | 24% | 0% | 0% | 1% | 49% | 0% | 0%
9 | CS(=O)(=O)Nc1ccc(-c2ccnc3[nH]ccc23)cc1 [GSK993273] | 9% | 24% | 27% | 95.5% | 43% | 0% | 0% | 20% | 6% | 71%
10 | COC(=O)c1cccc(NC(=O)NC2CCN(c3ccnc(Nc4cc(OC)c(OC)c(OC)c4)n3)C2)c1 (stereo not drawn) [GSK1379767] | 26% | 5% | 25% | 14% | 11% | 43% | 0% | 18% | 38% | 3%
11 | C[C@@H](Oc1cc(-n2cnc3cc(-c4ccncc4)ccc32)sc1C(N)=O)c1ccccc1Cl [GSK479719] | 6% | 11% | 22% | 0% | 1% | 0% | 0% | 0% | 0% | 0%
12 | CC(=O)Nc1ccc(-c2cc3ncnc(SCC(=O)O)c3s2)cc1 | 3% | 12% | 9% | 14% | 6% | 5% | 0% | 0% | 8% | 25%
13 | CC(C(=O)NC1CCN(c2ccnc(Nc3ccc(F)cc3)n2)C1)c1ccc(Cl)cc1 (stereo not drawn) [GSK1379713] | 17% | 6% | 3% | 0% | 0% | 0% | 0% | 15% | 0% | 0%
14 | COc1cccc(OC)c1C(=O)Nc1cccc(-c2nn3ccccc3c2-c2ccnc(Nc3cccc(F)c3)n2)c1 [GSK361065] | 0% | 3% | 0% | 0% | 87% | 28% | 13% | 17% | 13% | 0%
15 | O=C(Nc1cccc(C(F)(F)F)c1)c1cccc(Oc2ccc3nccn3n2)c1 | 0% | 12% | 0% | 0% | 6% | 0% | 0% | 80% | 0% | 0%
16 | c1ccc(Oc2ccc(Nc3ccnc4ccc(-c5ccccn5)cc34)cc2)cc1 [GW407034] | 15% | 15% | 12% | 4% | 14% | 10% | 0% | 0% | 0% | 2%
17 | Cn1cc(-c2cccc3c(N)c(C(N)=O)nnc23)cn1 | 0% | 3% | 0% | 81% | 33% | 15% | 23% | 8% | 23% | 48%

Row | SMILES | %Inh [1] | %Inh [2] | %Inh [3] | %Inh [4] | %Inh [5] | %Inh [6] | %Inh [7] | %Inh [8] | %Inh [9] | %Inh [10]
18 | CC(C)c1nc(-c2cccc(NS(=O)(=O)c3ccccc3)c2)c(-c2ccnc(Nc3ccc4c(c3)CN(C)CC4)n2)s1 [GSK1649598] | 0% | 15% | 0% | 13% | 13% | 48% | 0% | 31% | 0% | 0%
19 | CC(C)S(=O)(=O)N1CCN(Cc2ccc3c(c2)nc(NC(=O)c2ccsc2)n3C[C@H](O)c2ccccc2)CC1 [GW635815] | 14% | 27% | 15% | 0% | 16% | 8% | 0% | 35% | 24% | 2%
20 | O=c1[nH]cc(-c2ccc(O)cc2)c2sc(-c3ccncc3)cc12 [GSK1033723] | 18% | 0% | 33% | 44% | 26% | 0% | 0% | 38% | 8% | 12%
21 | Cl.c1ccc(Oc2ccc(Nc3ccnc4cc(-c5ccc(CN6CCNCC6)o5)ccc34)cc2)nc1 [GW567142] | 0% | 0% | 0% | 8% | 1% | 7% | 0% | 10% | 4% | 3%
22 | CC(=O)Nc1nc2cnc(Nc3cc(NC(=O)c4cccc(CC(C)(C)C#N)c4)ccc3C)nc2s1 | 14% | 2% | 0% | 14% | 42% | 25% | 0% | 0% | 13% | 0%
23 | CN(c1ccc2c(c1)nc(NCc1ccc(F)cc1)n2C)c1ccnc(Nc2ccc(CS(C)(=O)=O)cc2)n1.Cl [GW813244] | 0% | 51% | 0% | 13% | 1% | 0% | 45% | 31% | 0% | 10%
24 | O=C(Nc1n[nH]c2cc(-c3ccco3)ccc12)C1CC1 [SB-737447] | 0% | 0% | 86% | 6% | 44% | 14% | 0% | 0% | 22% | 0%
25 | Cc1ccc(C(=O)Nc2ccc(Oc3ccc4nc(NC(=O)C5CC5)cn4c3)c(F)c2)c(=O)n1-c1ccccc1 | 0% | 99.8% | 0% | 0% | 15% | 0% | 4% | 8% | 0% | 0%
26 | C[C@@H]1CNc2c(sc3ccc4nc(-c5ccc(O)cc5)ccc4c23)C(=O)N1 | 0% | 0% | 14% | 10% | 65% | 22% | 93.2% | 26% | 0% | 7%
27 | Cc1ccc(Nc2ccnc(Nc3ccc4c(c3)CS(=O)(=O)C4)n2)cc1O.Cl [GW579362] | 30% | 53% | 32% | 87% | 27% | 15% | 0% | 28% | 0% | 16%
28 | C[C@@H](Oc1cc(-n2cnc3cc(-c4cnn(C)c4)ccc32)sc1C(N)=O)c1ccccc1Cl [GSK580432] | 14% | 64% | 65% | 22% | 17% | 17% | 0% | 15% | 0% | 30%
29 | OCCn1cc(-c2cnc3nnn(Cc4ccc5ncccc5c4)c3n2)cn1 | 52% | 0% | 0% | 0% | 3% | 0% | 0% | 7% | 4% | 0%
30 | Cc1nnc(-c2ccc3occ(-c4ccc(S(C)=O)cc4)c3n2)o1 (stereo not drawn) | 0% | 0% | 6% | 0% | 0% | 0% | 0% | 0% | 0% | 0%
31 | COc1cc(Nc2nccc(N3CCC(NC(=O)c4cccc(C#N)c4)C3)n2)cc(OC)c1OC (stereo not drawn) [GSK1379751] | 0% | 0% | 0% | 4% | 0% | 46% | 0% | 0% | 0% | 6%
32 | COc1cc2c(Nc3ccc(NC(=O)c4ccccc4)cc3)ncnc2cc1OCCCN1CCOCC1 [GSK301329] | 15% | 13% | 0% | 0% | 2% | 0% | 0% | 5% | 0% | 3%
33 | COC(=O)c1cccc(NC(=O)NC2CCN(c3ccnc(NCc4ccc(F)cc4)n3)CC2)c1 [GSK1379860] | 23% | 0% | 7% | 0% | 0% | 0% | 0% | 0% | 0% | 1%
